The nature of this experiment: Primary imaging screen for DUSP6 inhibitors that restore phospho-Erk in transfected HeLa cells, chemical complementation (AID 609). As to conditions: HeLa MKP-3 transfected, phospho-Erk imaging KS statistic; measured here: cell density z-score; at 10 µM; cells stimulated with TPA for 15 min.
The molecule `COc1ccc(Cn2c(O)cc(=O)[nH]c2=O)cc1` had a z-score of -1.59.
Under `CC(C(=O)N1CCOCC1)N1C(=O)c2ccccc2C1=O` (stereo not given) stands 1.24.
In the case of `COC(=O)CSc1nc(N)c2c3c(sc2n1)CCCC3` it was -2.1; in that of `N#Cc1c(-c2ccco2)cc(C2CC2)nc1N`, -1.1.
In the case of `CC1(C)Cc2c(C#N)c(N3CCOCC3)nc(-c3ccccc3)c2CO1` it was -0.0371; in that of `CC(=O)Nc1cnc2ccccc2n1`, -0.876; in that of `COc1ccc(OCC(=O)N2CCN(C(=O)c3cccc4ccccc34)CC2)cc1`, -0.479.
On to `CC(C)CC(=O)Nc1ccccc1N1CCCC1`, for which the z-score is -0.814.
In the case of `CCCNC(=O)N(C)c1nncnc1C(=O)NC` it was 1.47; in that of `N#CC1(P(=O)(c2ccccc2)c2ccccc2)CC1`, -0.778; in that of `Cc1nc(Nc2ncc3c(n2)CC(C)(C)CC3=O)nc2ccccc12`, -2.93.
In the case of `O=c1c(F)cn(C2CCCO2)c(=O)n1Cc1ccccc1Cl` (stereo not given) it was 0.269.
Under `CCC(=O)Nc1cc(-c2nn(C)c(=O)c3ccccc23)ccc1N1CCCCC1` stands -0.258; under `O=c1[nH]c(=O)n(Cc2ccco2)c2c1C(C(F)(F)F)(C(F)(F)F)N=C(c1ccco1)N2`, -0.683; under `Cn1c(=O)n(C)c2cc(C(=O)c3ccccc3)ccc21`, 2.47.
With `N#Cc1nc(-c2ccc(Cl)cc2)oc1N1CCCCC1`, the z-score is -0.0904.
`Cc1cc(=O)oc(C)c1C(=O)NCCNC(=O)c1c(C)cc(=O)oc1C` yielded a z-score of 0.642.
Under `CCCCNC(=O)N1CCOCCOCCN(C(=O)NCCCC)CCOCC1` stands 2.57; under `CCN(CC)c1ccc2cc(C(=O)Nc3ccccn3)c(=O)oc2c1`, -0.204; under `CCN1CC2=C(OC(N)=C(C#N)C2c2ccccc2)/C(=C\c2ccccc2)C1` (stereo not given), 0.232.
